Results filed as inconclusive are left out. Activity calls are given as the source filed them.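 Rule for the calls, unless noted: active = normalized viability below 100% at a tested concentration; inactive = the rest.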
Legend:
[1] = circadian clock period modulators, cell-based, LOPAC library, luminescence reporter (AID 2774; call rule not given here;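 note: values are relative to mean of DMSO wells on each plate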); details: circadian reporter cells, at 7 µM, actives lie on both sides
[2] = test system: Hepatitis C virus NS3 helicase; experiment: HCV NS3 helicase inhibitors, primary screen, biochemical, fluorescence polarization, LOPAC1280 library (AID 687035; in the data active = inhibition above about 37%); details: Purified HCV NS3 helicase, Cy5-dT15 ssDNA binding fluorescence polarization; stronger effect = higher value; concentration not given here
[3] = Cy5 fluorescence quenching or enhancement artefacts, artefact control for HCV NS3 helicase inhibitor project, biochemical, LOPAC1280 (AID 687037; call rule not given here); details: Cy5-DNA-NS3h complex fluorescence interference counterscreen
[4] = growth inhibition of DIPG glioma cells, dose response, cell-based, SU-DIPG-IV, MIPE4.0, CellTiter-Glo, qHTS (AID 1347063; cut-off not given, nearly all actives have AC50 up to about 30 µM;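 note: compound exposure lasted 48 hours before the viability readout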); details: SU-DIPG-IV viability, CellTiter-Glo ATP luminescence
[5] = growth inhibition of DIPG glioma cells, dose response, cell-based, SU-DIPG-XIII, MIPE5.0, CellTiter-Glo, qHTS (AID 1347064; cut-off not given, nearly all actives have AC50 up to about 23 µM;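 for AC50: cells exposed to compound for 48 hours before the viability read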); details: SU-DIPG-XIII viability, CellTiter-Glo ATP luminescence
[6] = SU-DIPG-VI glioma cell viability, MIPE4.0 library, CellTiter-Glo luminescence, qHTS (AID 1347066; cut-off not given, nearly all actives have AC50 up to about 30 µM;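 note: cells exposed to compound for 48 hours before readout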); details: CellTiter-Glo ATP luminescence
[7] = SU-DIPG-XXV glioma cell viability, MIPE5.0 library, qHTS (AID 1347068; cut-off not given, nearly all actives have IC50 up to about 30 µM;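 for IC50: cells exposed to compound for 48 hours before viability readout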)
[8] = sensitizers of A549 cells to miR-34 induction, primary screen, imaging, A549 dox-inducible miR-34, nuclei and caspase counts (AID 1347080;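 active = compounds whose cell count with miR-34 switched on is under 0.7 times the count with it off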); details: A549 miR-34 inducible, Hoechst nuclei count, 48 h
[9] = phospholipid biosynthesis inhibitors in animal cells, primary screen, cell-based, LOPAC library, screen 4 (AID 1347384; call rule not given here); details: phospholipid biosynthesis inhibition screen, at 10 µM
[10] = viability rescue of complex I mutant cybrids, primary screen, cell-based, galactose medium, ATP luminescence (AID 1645843;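 active = z-score of at least 1.8 in each of two replicates, scored against plate mean and spread of sample wells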;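 note: positive z means more ATP and so rescue of galactose-driven cybrid death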); details: complex I mutant cybrid cells, 72 h, stronger effect = higher value
[11] = viability loss in pontine glioma line – cell-based, SU-DIPG-XXV, MIPE5.0, CellTiter-Glo, qHTS, dose response (AID 1347065; cut-off not given, nearly all actives have AC50 up to about 26 µM;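 note: cells exposed to compound for 48 hours before ATP readout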); details: CellTiter-Glo ATP luminescence
[12] = JHH-DIPG-1 glioma cell viability, MIPE5.0 library, CellTiter-Glo luminescence, qHTS (AID 1347067; cut-off not given, nearly all actives have AC50 up to about 26 µM;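 note: cells exposed to compound for 48 hours before readout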); details: JHH-DIPG-1 glioma viability, CellTiter-Glo ATP luminescence
[13] = modifiers of HSF1 nuclear foci, imaging, Selleck Cancer Library (AID 1347162; in the data active = plate-normalised HSF1 focus index below about 0.46); details: human cells, at 10 µM; SSMD: measured here: HSF1 foci SSMD mean; cell count: measured here: cell number; plate-normalised HSF1 focus index: stronger effect = lower value
[14] = ovarian cancer cell viability with rucaparib, profiling panel, oncology-focused library, rucaparib conditional (AID 1508598); details: patient-derived ovarian cancer cells, CellTiter-Glo viability, 144 h, stronger effect = lower value

SMILES: C[C@H](Cc1ccc(O)c(O)c1)[C@@H](C)Cc1ccc(O)c(O)c1
- period change [1]: 0.005 h (inactive)
- inhibition [2]: -2% (inactive)
- fluorescence ratio (interference) [3]: 1 (inactive)
- AC50 [4]: 16.6 µM (active)
- AC50 [5]: 18.6 µM (active)
- AC50 [6]: 23.5 µM (active)
- outcome [7]: inactive
- fold change ([8]; stronger effect = lower value, cell number ratio, induced over uninduced): 1.02 (inactive)
- fold change ([8]; measured here: relative caspase fold change +Dox/-Dox): 0.821
- cell count ([8]; measured here: total cells with miR-34 induction, stronger effect = lower value): 8920
- cell count ([8]; measured here: total cells without miR-34 induction): 8770
- outcome [9]: inactive
- z-score [10]: -1.22 (inactive)

SMILES: CO[C@H]1C[C@@H]2CC[C@@H](C)[C@@](O)(O2)C(=O)C(=O)N2CCCC[C@H]2C(=O)O[C@H]([C@H](C)C[C@@H]2CC[C@@H](OCCO)[C@H](OC)C2)CC(=O)[C@H](C)/C=C(/C)[C@@H](O)[C@@H](OC)C(=O)[C@H](C)C[C@H](C)/C=C\C=CC=C1C
- AC50 [4]: 8.33 µM (active)
- AC50 [11]: 23.5 µM (active)
- AC50 [12]: 29.5 µM (active)
- IC50 [7]: 23.5 µM (active)

SMILES: CC[C@H](Nc1ncnc2nc[nH]c12)c1nc2cccc(F)c2c(=O)n1-c1ccccc1
- AC50 [4]: 16.6 µM (active)
- outcome [5]: inactive
- outcome [12]: inactive
- outcome [7]: inactive
- SSMD [13]: 2.21
- cell count [13]: 7370
- plate-normalised HSF1 focus index [13]: 1.08 (inactive)
- viability ([14]; at 0.000305 µM, OCI-C5x cells, with rucaparib 10 µM, 100% = cells with rucaparib alone): 99.3% (active)
- viability ([14]; at 0.000305 µM, OCI-C5x cells, without rucaparib): 121% (inactive)
- viability ([14]; at 0.000305 µM, OCI-P5x cells, with rucaparib 20 µM, 100% = cells with rucaparib alone): 96.5% (active)
- viability ([14]; at 0.000305 µM, OCI-P5x cells, without rucaparib): 104% (inactive)
- viability ([14]; at 0.00122 µM, OCI-C5x cells, with rucaparib 10 µM, 100% = cells with rucaparib alone): 104% (inactive)
- viability ([14]; at 0.00122 µM, OCI-C5x cells, without rucaparib): 124% (inactive)
- viability ([14]; at 0.00122 µM, OCI-P5x cells, with rucaparib 20 µM, 100% = cells with rucaparib alone): 98.6% (active)
- viability ([14]; at 0.00122 µM, OCI-P5x cells, without rucaparib): 105% (inactive)
- viability ([14]; at 0.00488 µM, OCI-C5x cells, with rucaparib 10 µM, 100% = cells with rucaparib alone): 108% (inactive)
- viability ([14]; at 0.00488 µM, OCI-C5x cells, without rucaparib): 116% (inactive)
- viability ([14]; at 0.00488 µM, OCI-P5x cells, with rucaparib 20 µM, 100% = cells with rucaparib alone): 82.2% (active)
- viability ([14]; at 0.00488 µM, OCI-P5x cells, without rucaparib): 96.9% (active)
- viability ([14]; at 0.0195 µM, OCI-C5x cells, with rucaparib 10 µM, 100% = cells with rucaparib alone): 101% (inactive)
- viability ([14]; at 0.0195 µM, OCI-C5x cells, without rucaparib): 138% (inactive)
- viability ([14]; at 0.0195 µM, OCI-P5x cells, with rucaparib 20 µM, 100% = cells with rucaparib alone): 87.8% (active)
- viability ([14]; at 0.0195 µM, OCI-P5x cells, without rucaparib): 105% (inactive)
- viability ([14]; at 0.0781 µM, OCI-C5x cells, with rucaparib 10 µM, 100% = cells with rucaparib alone): 110% (inactive)
- viability ([14]; at 0.0781 µM, OCI-C5x cells, without rucaparib): 129% (inactive)
- viability ([14]; at 0.0781 µM, OCI-P5x cells, with rucaparib 20 µM, 100% = cells with rucaparib alone): 96.3% (active)
- viability ([14]; at 0.0781 µM, OCI-P5x cells, without rucaparib): 104% (inactive)
- viability ([14]; at 0.313 µM, OCI-C5x cells, with rucaparib 10 µM, 100% = cells with rucaparib alone): 105% (inactive)
- viability ([14]; at 0.313 µM, OCI-C5x cells, without rucaparib): 119% (inactive)
- viability ([14]; at 0.313 µM, OCI-P5x cells, with rucaparib 20 µM, 100% = cells with rucaparib alone): 103% (inactive)
- viability ([14]; at 0.313 µM, OCI-P5x cells, without rucaparib): 115% (inactive)
- viability ([14]; at 1.25 µM, OCI-C5x cells, with rucaparib 10 µM, 100% = cells with rucaparib alone): 103% (inactive)
- viability ([14]; at 1.25 µM, OCI-C5x cells, without rucaparib): 139% (inactive)
- viability ([14]; at 1.25 µM, OCI-P5x cells, with rucaparib 20 µM, 100% = cells with rucaparib alone): 105% (inactive)
- viability ([14]; at 1.25 µM, OCI-P5x cells, without rucaparib): 109% (inactive)
- viability ([14]; at 5 µM, OCI-C5x cells, with rucaparib 10 µM, 100% = cells with rucaparib alone): 110% (inactive)
- viability ([14]; at 5 µM, OCI-C5x cells, without rucaparib): 133% (inactive)
- viability ([14]; at 5 µM, OCI-P5x cells, with rucaparib 20 µM, 100% = cells with rucaparib alone): 98.1% (active)
- viability ([14]; at 5 µM, OCI-P5x cells, without rucaparib): 102% (inactive)
